{"source": "PubChem BioAssay (NCI)", "note": "This is part of a sample that, as a whole, favours compounds with a hit. Of some 83,000 tested, about 20% had one in any assay.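 In brief: 96-well plates, 48 h treatment, single concentration, percent growth endpoint.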 Unmarked numbers belong to inactive results. Calls of active or inactive are those of the source. How the source made its calls: active means growth percent below 10; inactive means the rest."}
{"test_system": "HL-60(TB) leukemia", "assay": "NCI-60 one-dose screen, 48 h (100 = growth as untreated, 0 = no growth, -100 = all killed)", "conditions": "10 µM unless noted"}
{"smiles": "N#CCNc1ccccc1N", "growth": "95.2%"}
{"smiles": "Cn1c(N)c(N=Cc2ccccc2)c(=O)n(C)c1=O", "growth": "86.1%"}
{"smiles": "CCN1C(=O)N(CC)C2C1NN=c1s/c(=C\\c3ccccc3Br)c(=O)n12", "note": "(stereo not given)", "growth": "-40.7% (active)"}
{"smiles": "O=c1[nH]c(=O)n(Cc2ccc(F)cc2)cc1F", "growth": "88.7% [50 µM]"}
{"smiles": "O=C1/C(=C/c2cn(-c3ccccc3)nc2-c2ccccc2)SC(=S)N1CCc1ccccc1", "growth": "102%"}
{"smiles": "Cc1ccc(-c2c3c(N)nc(-c4cccnc4)nc3nc3c2c(C)nn3-c2ccccc2)cc1", "growth": "95.6%"}
{"smiles": "COc1cc(-c2cc(-c3ccc(Nc4ncnc5cc(Cl)ccc45)cc3)nc(N3CCN(C)CC3)n2)cc(OC)c1OC", "growth": "76.4%"}
{"smiles": "CCN(CC)CCCC(C)Nc1cnc(C(=O)Nc2cccc3ccc(OC)nc23)cn1", "note": "(stereo not given)", "growth": "72.4%"}
{"smiles": "CCN=c1sc2c(n1NC(=O)c1cc3ccc1CCc1ccc(cc1)CC3)C(=O)c1ccccc1C2=O", "growth": "-18.3% (active)"}
{"smiles": "Clc1ccc(C2=NN[C@H](c3cn(-c4ccccc4)nc3-c3ccccc3)C2)cc1", "growth": "100%"}
{"smiles": "COc1cc2ncnc(Nc3ccc(S(=O)(=O)Nc4nccs4)cc3)c2cc1OCCCN1CCOCC1", "growth": "112%"}
{"smiles": "CC(C)N1C(=O)/C(=c2\\sc3n(c2=O)C2C(NN=3)N(C)C(=O)N2C)c2ccccc21", "note": "(stereo not given)", "growth": "25.8%"}
{"smiles": "O=c1[nH]c(=O)n(C2CC(O)C(CO)O2)cc1C(F)(F)F", "note": "(stereo not given)", "growth": "-22.2% (active)"}
{"smiles": "Cc1ccnc(NC(c2ccccc2)c2ccc3cccnc3c2O)c1", "note": "(stereo not given)", "growth": "-2.23% (active)"}
{"smiles": "O=C(Nc1ccc(Cl)cc1F)c1cc(I)ccc1O", "growth": "19.9%"}
{"smiles": "CCN(CC)c1ccc(/C=C2\\SC(=O)C(Nc3nnc(-c4cccnc4SCc4ccccc4)o3)C2=O)cc1", "note": "(stereo not given)", "growth": "19.4%"}
{"smiles": "CCOC(=O)c1c(Cl)c2c(n1Cc1ccccc1)-c1oncc1CCC2", "growth": "25.7%"}
{"smiles": "O=C1C(Br)=CC2C1C1C3CCC3C2(Br)C12OCCO2", "note": "(stereo not given)", "growth": "-6.23% (active)"}
{"smiles": "COC(=O)[C@@]1(C)CC[C@]2(C)CC[C@]3(C)C4=CC=C5C(=CC(=O)C(O)=C5C)[C@]4(C)[C@@H](O)C[C@@]3(C)[C@@H]2C1", "growth": "49.6%"}
{"smiles": "COc1ccc(Cc2cnc(NC(=O)c3cc(C)oc3C)s2)cc1", "growth": "-9.34% (active)"}
{"smiles": "COC(=O)C(C)NC1=C(Cl)C(=O)C(NC(C)C(=O)OC)=C(Cl)C1=O", "note": "(stereo not given)", "growth": "97.8%"}
{"smiles": "Cc1cc(-c2cc(OC(=O)c3ccccc3)ccc2Cl)cc2nnc(Nc3ccc(OCCN4CCCC4)cc3)nc12", "growth": "116%"}
{"smiles": "O=C(N/N=C/c1cc2ccccc2n2nnnc12)Nc1ccccc1", "growth": "91.8%"}
{"smiles": "CCOC(=O)C(Cc1ccccc1)n1c(O)c(/C=N/c2ncc(Cc3ccc(Cl)cc3Cl)s2)sc1=S", "note": "(stereo not given)", "growth": "-35.2% (active)"}
{"smiles": "COc1ccc(Cn2cc3c(c2-c2ccccc2)CCc2cnoc2-3)cc1OC", "growth": "7.72% (active)"}
{"smiles": "N#CC1=C(N)Oc2c(sc3c(Br)cccc23)C1c1ccc(Br)cc1", "note": "(stereo not given)", "growth": "6.12% (active)"}
{"smiles": "O=C(Nc1ncccc1OCc1ccccc1)NC1CCCCCC1", "growth": "57.7%"}
{"smiles": "C=CC(=O)Nc1cccc(Oc2nc(Nc3ccc(N4CCN(C)CC4)cc3)nc3ccsc23)c1", "growth": "-62% (active)"}
{"smiles": "CCOc1ccc(Nc2nc(-c3ccc4c(c3)NC(=O)CO4)cs2)cc1", "growth": "66.9%"}
{"smiles": "CC(=O)CCS(=O)c1ccccc1", "note": "(stereo not given)", "growth": "97.4%"}
{"smiles": "COc1cc2cc(OC(C)=O)c3cc4c(cc3c2c(OC)c1OC)OCO4", "growth": "96.6%"}
{"smiles": "Cc1ccc(NS(=O)(=O)c2ccc(-c3cnc(C4CC4)o3)cc2)cc1C", "growth": "-1.17% (active)"}
{"smiles": "O=C(Nc1ccc(Br)cc1)Nc1cccc(Br)c1", "growth": "5.54% (active)"}
{"smiles": "COc1cc(C(=O)/C=C/c2c(-c3cccs3)nc3ccccn23)cc(OC)c1OC", "growth": "-14.2% (active)"}
{"smiles": "CCN(CC)CCCC(C)Nc1cnc(C(=O)Nc2cc(C)cc3cccnc23)cn1", "note": "(stereo not given)", "growth": "76.8%"}
{"smiles": "CCC(c1ccccc1)C(CC)c1ccc(O)c(O)c1", "note": "(stereo not given)", "growth": "68%"}
{"smiles": "O=S(=O)(NCCCNc1nccc(-c2c(-c3cccc(F)c3)nc3occn23)n1)c1cccc2ccccc12", "growth": "-26.8% (active)"}
{"smiles": "C[C@@H](Oc1cc(-n2cnc3ccc(CN4CCN(C)CC4)cc32)sc1C(N)=O)c1ccccc1C(F)(F)F", "growth": "-19.4% (active)"}
{"smiles": "Cc1cc(SC#N)ncn1", "growth": "102%"}
{"smiles": "O=c1nc(Nc2cccc(Cl)c2)oc2cc(Cl)oc(=O)c12", "growth": "26.4%"}
